Measured values taken from paper PMC4336329 (PLoS ONE, 2015).
The whole screen tested about 310,000 compounds, of which about 14,000 (4.5%) showed an effect of 50% or more. Effects have a minus sign here. Shown is part of a subset that was picked to be rich in strong results.

Target: human ether-à-go-go-related gene (hERG) potassium channel (human, UniProt Q12809)
Test: primary screen, population patch clamp on CHO cells stably expressing hERG; higher = less effect of the substance
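Note: peak tail current of the secondary pulse compared with the same well before compound.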

Chain of human ether-à-go-go-related gene (hERG) potassium channel (Q12809 whole entry, looked up): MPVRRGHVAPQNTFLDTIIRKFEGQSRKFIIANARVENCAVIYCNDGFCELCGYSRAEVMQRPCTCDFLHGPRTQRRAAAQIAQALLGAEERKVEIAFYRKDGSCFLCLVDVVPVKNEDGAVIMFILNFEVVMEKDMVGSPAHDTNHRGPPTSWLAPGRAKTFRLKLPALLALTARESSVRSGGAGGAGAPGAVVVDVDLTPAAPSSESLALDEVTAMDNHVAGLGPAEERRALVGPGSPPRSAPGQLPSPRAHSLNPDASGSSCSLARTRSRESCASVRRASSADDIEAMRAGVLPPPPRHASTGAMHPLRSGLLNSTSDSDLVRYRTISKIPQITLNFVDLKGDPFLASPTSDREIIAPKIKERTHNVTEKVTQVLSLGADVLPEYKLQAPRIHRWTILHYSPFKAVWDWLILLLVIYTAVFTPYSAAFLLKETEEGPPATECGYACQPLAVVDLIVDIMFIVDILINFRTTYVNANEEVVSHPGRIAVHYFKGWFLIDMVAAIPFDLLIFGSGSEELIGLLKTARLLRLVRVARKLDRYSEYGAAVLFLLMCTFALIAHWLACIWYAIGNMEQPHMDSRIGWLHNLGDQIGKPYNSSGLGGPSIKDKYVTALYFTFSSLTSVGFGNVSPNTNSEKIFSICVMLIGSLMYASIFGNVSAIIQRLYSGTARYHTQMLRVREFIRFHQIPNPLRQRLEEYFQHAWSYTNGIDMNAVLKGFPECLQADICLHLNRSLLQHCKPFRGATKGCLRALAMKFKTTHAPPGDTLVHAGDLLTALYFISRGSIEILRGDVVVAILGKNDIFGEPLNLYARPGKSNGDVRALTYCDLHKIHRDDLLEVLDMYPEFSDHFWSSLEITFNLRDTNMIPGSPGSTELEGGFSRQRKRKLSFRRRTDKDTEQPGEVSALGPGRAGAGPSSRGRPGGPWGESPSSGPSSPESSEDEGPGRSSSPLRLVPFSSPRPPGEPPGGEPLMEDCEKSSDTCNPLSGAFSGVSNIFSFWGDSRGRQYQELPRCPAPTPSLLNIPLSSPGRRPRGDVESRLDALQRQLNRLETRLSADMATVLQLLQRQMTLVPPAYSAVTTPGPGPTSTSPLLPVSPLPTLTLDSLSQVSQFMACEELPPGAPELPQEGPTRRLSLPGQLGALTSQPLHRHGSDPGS

Compound | hERG current change (%, negative = inhibition) at 10uM
CCOC(=O)c1ccc(N(CC(=O)NCC2CCCO2)C(=O)CCC(=O)Nc2cc(C)on2)cc1 (centres unmarked) | 9.99%
Nc1c(C(=O)CSc2nnc(Nc3ccc(F)cc3)s2)c(=O)[nH]c(=O)n1C1CC1 | 0.202%
Cl.O=C(O)CCN1CCOCC1 | 19.8%
Cc1cc(C)c(N=Cc2c(O)[nH]c(=O)[nH]c2=O)c(C)c1 | 11.6%
CCCSc1nc(-n2ncc(C#N)c2N)c2c3c(sc2n1)CCC(C)C3 (centres unmarked) | 5.45%
CCc1ccccc1NC(=O)CN1CCN(CC(=O)Nc2ccc(-c3ccccc3)cc2)CC1 | -53.3%
CCN1CCN(C2CCCCC2NS(=O)(=O)c2ccccc2)CC1 (centres unmarked) | 11.7%
COc1ccc(C2CC(=O)C3=C(C2)Nc2ccccc2N(C(C)=O)C3c2ccco2)cc1 (centres unmarked) | -35.8%
CCCN(CCC)Cc1cc2ccccc2c2c1COC2 | -29%
COCCn1nnnc1C(C(C)C)N1CCN(C(=O)c2ccco2)CC1.Cl (centres unmarked) | -1.29%
CCc1ccc(C(=O)NNC(=O)CCc2nc3ccccc3c(=O)[nH]2)cc1 | -7.54%
COC(=O)c1sccc1NC(=O)c1cc(-c2ccc(C)cc2C)nc2ccccc12 | 6.94%
CCOC(=O)N1CCN(C(=O)c2ccc(SC)cc2OC)CC1 | -2.46%
CCN1CCc2c(OCC(=O)N3CCCCC3)cccc2C1=O | 5.33%
Cc1nn(-c2ccccc2)c2c1C(O)CC(C)(C)C2 (centres unmarked) | 17.8%
O=C(CSc1nc2scc(-c3ccccc3)c2c(=O)[nH]1)NCCc1ccccc1 | -1.09%
Cc1ccc(C)c(OCC(O)CN2CCc3ccccc3C2)c1C.Cl (centres unmarked) | -65.3%
CC(=O)c1ccc(NC(=O)C(C)Sc2nnc(C3CCCCC3)o2)cc1 (centres unmarked) | -4.84%
O=c1cccc2n1CC1CC2CN(C(c2ccccc2)c2sc3ncnn3c2O)C1 (centres unmarked) | 15.1%
CCS(=O)(=O)Nc1cccc(C2=NN(S(=O)(=O)CC)C(c3ccccc3)C2)c1 (centres unmarked) | 1.69%

Compound | hERG current change (%, negative = inhibition) at 10uM
OC(COc1ccc2ccccc2c1)CN1CCCC1 (centres unmarked) | -19.1%
O=C(NCCc1ccc(F)cc1)c1cccs1 | 10.4%
Cc1oncc1C(=O)Nc1cccc(C#N)c1 | 4.43%
CCOc1ccc(OCC)c(S(=O)(=O)N2CCCCC2)c1 | -12.2%
COCC1CCCN(C(=O)c2ccc3oc(CCCc4ccccc4)nc3c2)C1 (centres unmarked) | -16.2%
NC(=O)c1cccnc1Oc1cccc(Cl)c1 | 11.8%
CCN(CC)C(=O)COc1ccc(-c2ccccc2)cc1 | -36%
O=C(c1ccc(Br)o1)N1CCN(c2ccc(F)cc2)CC1 | -45.6%
CCCCNS(=O)(=O)c1ccc(S(=O)(=O)NCc2ccncc2)cc1 | -9.06%
N#CC(c1ccccc1)N1CCOCC1 (centres unmarked) | 6.63%
CN(C)c1ccc(/C=C2\CC3C4CC=C5CC(O)CCC5(C)C4CCC3(C)C2=O)cc1 (centres unmarked) | 3.55%
CCOC(=O)c1c(NC(=O)c2cccs2)sc(C(=O)N2CCOCC2)c1C | -55.5%
C/C(=N/NC(=O)CN1CCN(Cc2ccccc2Cl)CC1)c1ccncc1 | -65.4%
COc1cccc(NC(=O)Cn2cc(C(=O)C3CC3)c3ccccc32)c1 | 0.319%
COc1ccc(NC(=S)NCCCN2CCCC2)cc1 | 5.95%
COc1ccc(-c2nn(CCC(=O)O)cc2/C=C/C(=O)O)cc1[N+](=O)[O-] | 5.53%
CCCCn1cnc2c(c(-c3ccccc3)c(-c3ccccc3)n2Cc2ccco2)c1=N | -75.1%
CCOC(=O)C1(C)NC(c2ccco2)C2C(=O)N(c3ccc(C)cc3)C(=O)C21 (centres unmarked) | 11.3%
CN1CC(C(=O)c2ccc(Cl)cc2)C(c2ccccc2)C1 (centres unmarked) | -31.8%
CCN(CC)S(=O)(=O)c1ccc2nc(CSc3nnnn3-c3ccc(O)cc3)[nH]c2c1 | -53.9%

Compound | hERG current change (%, negative = inhibition) at 10uM
Cc1ccc(SC(C)C(=O)NCc2cccnc2)cc1 (centres unmarked) | 5.44%
CCc1ccccc1NC(=O)CN1CCN(CC(=O)NCc2ccc(Cl)cc2)CC1 | -46.6%
COC(=O)c1ccc(C(=O)NC2CC(C)(C)Cc3c2cnn3-c2ccc(F)cc2)nc1 (centres unmarked) | -23.4%
CC#CC[N+](C)(C)CCCCCCCCCC.[Br-] | -48.8%
Cc1ccc(C(=O)NCCNC(=O)CN2CCCC2)cc1 | 5.16%
C=C[C@H]1CN2CC[C@H]1C[C@H]2[C@H](O)c1ccnc2ccccc12 | -34%
Cl.OC(CNC1CCCC1)COc1ccc(-c2ccccc2)cc1 (centres unmarked) | -51.8%
COc1ccc(CNCC(O)COc2ccc(C)cc2[N+](=O)[O-])cc1 (centres unmarked) | -71.2%
Cc1cc(O)c(N)c(C)c1Cl.Cl | -4.7%
Cc1cccc(NC(=O)CSCC(=O)N2CCN(C(=O)c3ccco3)CC2)c1 | -30.5%
CCN(CC)CCNC(=O)C(Oc1ccccc1)Oc1ccccc1 | -65.4%
COc1cc(/C=N/N2CCN(c3ccccc3OC)CC2)ccc1OC(C)=O | 17.2%
O=C1c2ccc3c4c(ccc(c24)C(=O)N1c1ccc(O)cc1)C(=O)N(c1ccc(O)cc1)C3=O | 23.3%
COC(=O)c1ccc(CN2CCC(CO)(CCOc3ccccc3)CC2)cc1 | -80.1%
Br.C=CCn1c(C)csc1=Nc1ccccc1C | 4.02%
Cc1nn2c(N)c(C#N)cnc2c1-c1ccc(Cl)cc1 | -0.156%
O=C1NC(=O)C(CCc2ccncc2)(CCc2ccncc2)C(=O)N1CCc1ccccc1 | -71.7%
COc1c(O)ccc(/C=N/NC(=O)c2ccc3c(c2)OCCO3)c1[N+](=O)[O-] | 7.36%
COc1cnc(-c2ccccc2)nc1OC | 12.4%
